Laboratory results from the OligoGym collection.

molecular target: ADRB1; assay: pooled miR-30 sensor sort-seq; sequence = guide strand; conditions: shRNA
Further: reference of the scale not given here.

Sequence	sensor-assay potency score (higher = more potent)
ACACACAGGGTCTCGATGCTGG	-0.4
TTGGTGACGAAGTCGCAGCACT	-0.788
TCCACTGAGGTCCACAGCTCGC	-1.74
GACATCGTCGTCGTCGTCGTCC	-1.45
TAGAAGGAGACTACGGACGAGG	-0.754
ACTGAGGTCCACAGCTCGCAGA	-1.49
TCCACTGCTGAGACAGCGGCTC	-1.08
ACGCACAGCACGTCCACTGAGG	-1.84
TCGTCGTCGTCGTCGTCCGAGG	-1.7
TTGGGGTCGTTGTAGCAGCGGC	-1.11
ACGAAGTCGCAGCACTTGGGGT	-1.34
TTGGTGAGCGTCTGCAGCCGCG	-1.38
TTGAGCGCCTTCTGCTCGCGCA	-1.01
TCGAGTCGCTGTCCGCCGCCGC	-1.38
TCGCTGTCCGCCGCCGCCCCGC	-1.6
TCGTCGTCGTCGTCCGAGGCGG	-1.56
TCTTCTTCACCTGCTTCTGGGC	-0.965
TGTCCACTGCTGAGACAGCGGC	-1.28
ATGAGCAGCACGATGAGCGCCA	-0.267
AAGAAGGAGCCGTACTCCCAGC	-1.16
TTGCGGAAGTCGGGGCTGCGGC	-1.38
